Test results taken from PubChem BioAssay (NCI).
Compounds without any hit were thinned out: in the full panel of roughly 79,000, 15% have a hit. Unmarked numbers belong to inactive results. Calls of active or inactive are those of the source. Cut-off read from the data, not from the text of the source: active = growth inhibition above about 70%; inactive = the rest.

assay: NCI Yeast Anticancer Drug Screen. Data for the bub3 strain (AID 167); details: S. cerevisiae bub3 mutant strain, at 5.0 µM (retest, dose inferred, filed as 0.5), stronger effect = higher value
Summary of the method: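 Mutant yeast screening strain plus compound; vehicle-treated cultures serve as the 0% inhibition reference.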

| Structure (SMILES) | growth inhibition |
| --- | --- |
| Oc1ccc2oc3ccccc3c2c1 | 0% |
| O=C(O)Cc1cc(I)c(Oc2ccc(O)c(I)c2)c(I)c1 | 22% |
| O=C(O)/C(=C\c1ccc(Cl)cc1)c1ccc(C(F)(F)F)cc1[N+](=O)[O-] | 18% |
| Fc1ccc(NC(=S)SCc2ccccc2)cc1 | -4% |
| CN(C)c1ccccc1CC(c1c[nH]c2ccccc12)c1c[nH]c2ccccc12 | 66% |
| O=C(c1ccccc1)N1CCN(c2cccc(Cl)c2)CC1 | 9% |
| [C-]#[N+]C(C)(c1ccccc1)c1ccccc1 | -45% |
| Nc1ccccc1[S][Sn]([c]1ccccc1)([c]1ccccc1)[c]1ccccc1 | 97% (active) |
| O=C1C(Cl)=C(Cl)C(=O)c2cc(Cl)c(Cl)cc21 | 98% (active) |
| CCCCCCCNC1CCCc2cc(OC)ccc21 (stereo not drawn) | 21% |
| NCCc1ccc2oc3cc(=O)c4ccccc4c-3nc2c1 | 0% |
| C/C=C/c1cc2c(cc1O)CC[C@@H]1[C@@H]2CC[C@]2(C)[C@@H](O)CC[C@@H]12 | 22% |
| c1ccc(SSc2ccccn2)nc1 | 50% |
| COC1=C2C[C@@H](C)C[C@@H](OC)[C@@H](O)[C@H](C)/C=C(\C)[C@@H](OC(N)=O)[C@H](OC)/C=C\C=C(/C)C(=O)NC(=CC1=O)C2=O | 84% (active) |
| NCc1ccccc1-c1c2nc(c(-c3ccccc3CN)c3ccc([nH]3)c(-c3ccccc3CN)c3nc(c(-c4ccccc4CN)c4ccc1[nH]4)C=C3)C=C2 | 37% |
| Cc1cc(C)n2nc(N)c(C#N)c2c1C#N | -1% |
| CC(=O)OCC1OC(n2c(O)c(N=NC(N)=S)c3ccc([N+](=O)[O-])cc32)C(OC(C)=O)C1OC(C)=O (stereo not drawn) | 6% |
| CC1(c2cccs2)C(C#N)(C#N)C1(C#N)C#N | -4% |
| O=C1C=CC(=O)N1C12CC3CC(CC(C3)C1)C2 | 72% (active) |
| C(=C/c1cnnc2ccccc12)/c1ccccn1 | -7% |

| Structure (SMILES) | growth inhibition |
| --- | --- |
| COc1ccc2c(c1)C1(C)CCCC(C)(C(=O)O)C1CC2 (stereo not drawn) | -8% |
| CCN(CC)c1ccc(N=Nc2ccc(Br)cn2)c(O)c1 | 1% |
| O=[N+]([O-])c1cc(NC(=S)SCc2ccccc2)ccc1Cl | 8% |
| C(=C/c1ccnc2ccccc12)/c1cccs1 | 4% |
| O=P1(O)c2ccccc2CS(=O)(=O)Cc2ccccc21 | 16% |
| CN1C(Cl)=NS(=O)(=O)c2ccccc21 | 15% |
| O=C1C=CC(=O)N1c1ccc(Cl)cc1 | 101% (active) |
| CC(C)CC(C(=O)SCC(C)N1CCCC1)c1ccccc1 (stereo not drawn) | 15% |
| CC(C)OC(=O)c1ccc(CCC2=CC(=O)C=CC2=O)cc1 | 92% (active) |
| Cc1ccnc2[nH]c3ccccc3c(=O)c12 | 15% |
| COc1cc(/C=C/C(=O)c2ccc(O)c(OC)c2)ccc1O | 17% |
| CC12C=CC(=O)C=C1CCC1C3CCC(O)(C(=O)CO)C3(C)CC(O)C12F (stereo not drawn) | 6% |
| O=Cc1ccc2c(c1)CC1(C2)Cc2ccc3c(c2C1)CCC3 (stereo not drawn) | -1% |
| C[N+](C)(C)CC(=O)N/N=C(\C(=O)NC1=C(Cl)C(=O)c2ccccc2C1=O)C(C#N)c1nc(-c2ccc([N+](=O)[O-])cc2)cs1 (stereo not drawn) | -23% |
| NC(=O)CC1CCC(c2ccccc2)CC1 (stereo not drawn) | -12% |
| O=C(CC(C[N+](=O)[O-])c1ccc2c(c1)OCO2)c1ccccc1 (stereo not drawn) | 18% |
| CC(=O)OCCCCCCCCCCCCCCO | 1% |
| CCOC(=O)c1sc(N/N=C2\NC(=O)/C(=C/c3ccc([N+](=O)[O-])cc3)S2)nc1C | -26% |
| O=C1OC(c2ccc3c(c2)OCO3)Sc2ccccc21 (stereo not drawn) | 9% |

same assay, conditions: S. cerevisiae bub3 mutant strain, at 50.0 µM (retest, dose inferred, filed as 5.0), stronger effect = higher value

| Structure (SMILES) | growth inhibition |
| --- | --- |
| Oc1ccc2oc3ccccc3c2c1 | 92% (active) |
| O=C(O)Cc1cc(I)c(Oc2ccc(O)c(I)c2)c(I)c1 | 98% (active) |
| O=C(O)/C(=C\c1ccc(Cl)cc1)c1ccc(C(F)(F)F)cc1[N+](=O)[O-] | 84% (active) |
| Fc1ccc(NC(=S)SCc2ccccc2)cc1 | 34% |
| CN(C)c1ccccc1CC(c1c[nH]c2ccccc12)c1c[nH]c2ccccc12 | 91% (active) |
| O=C(c1ccccc1)N1CCN(c2cccc(Cl)c2)CC1 | 93% (active) |
| [C-]#[N+]C(C)(c1ccccc1)c1ccccc1 | 80% (active) |
| Nc1ccccc1[S][Sn]([c]1ccccc1)([c]1ccccc1)[c]1ccccc1 | 99% (active) |
| O=C1C(Cl)=C(Cl)C(=O)c2cc(Cl)c(Cl)cc21 | 98% (active) |
| CCCCCCCNC1CCCc2cc(OC)ccc21 (stereo not drawn) | 35% |
| NCCc1ccc2oc3cc(=O)c4ccccc4c-3nc2c1 | 30% |
| C/C=C/c1cc2c(cc1O)CC[C@@H]1[C@@H]2CC[C@]2(C)[C@@H](O)CC[C@@H]12 | 99% (active) |
| c1ccc(SSc2ccccn2)nc1 | 99% (active) |
| COC1=C2C[C@@H](C)C[C@@H](OC)[C@@H](O)[C@H](C)/C=C(\C)[C@@H](OC(N)=O)[C@H](OC)/C=C\C=C(/C)C(=O)NC(=CC1=O)C2=O | 88% (active) |
| NCc1ccccc1-c1c2nc(c(-c3ccccc3CN)c3ccc([nH]3)c(-c3ccccc3CN)c3nc(c(-c4ccccc4CN)c4ccc1[nH]4)C=C3)C=C2 | 90% (active) |
| Cc1cc(C)n2nc(N)c(C#N)c2c1C#N | -3% |
| CC(=O)OCC1OC(n2c(O)c(N=NC(N)=S)c3ccc([N+](=O)[O-])cc32)C(OC(C)=O)C1OC(C)=O (stereo not drawn) | 34% |
| CC1(c2cccs2)C(C#N)(C#N)C1(C#N)C#N | 36% |
| O=C1C=CC(=O)N1C12CC3CC(CC(C3)C1)C2 | 99% (active) |
| C(=C/c1cnnc2ccccc12)/c1ccccn1 | 28% |

| Structure (SMILES) | growth inhibition |
| --- | --- |
| COc1ccc2c(c1)C1(C)CCCC(C)(C(=O)O)C1CC2 (stereo not drawn) | 93% (active) |
| CCN(CC)c1ccc(N=Nc2ccc(Br)cn2)c(O)c1 | 71% (active) |
| O=[N+]([O-])c1cc(NC(=S)SCc2ccccc2)ccc1Cl | 97% (active) |
| C(=C/c1ccnc2ccccc12)/c1cccs1 | 81% (active) |
| O=P1(O)c2ccccc2CS(=O)(=O)Cc2ccccc21 | 46% |
| CN1C(Cl)=NS(=O)(=O)c2ccccc21 | 11% |
| O=C1C=CC(=O)N1c1ccc(Cl)cc1 | 100% (active) |
| CC(C)CC(C(=O)SCC(C)N1CCCC1)c1ccccc1 (stereo not drawn) | 59% |
| CC(C)OC(=O)c1ccc(CCC2=CC(=O)C=CC2=O)cc1 | 95% (active) |
| Cc1ccnc2[nH]c3ccccc3c(=O)c12 | 96% (active) |
| COc1cc(/C=C/C(=O)c2ccc(O)c(OC)c2)ccc1O | 67% |
| CC12C=CC(=O)C=C1CCC1C3CCC(O)(C(=O)CO)C3(C)CC(O)C12F (stereo not drawn) | 82% (active) |
| O=Cc1ccc2c(c1)CC1(C2)Cc2ccc3c(c2C1)CCC3 (stereo not drawn) | 74% (active) |
| C[N+](C)(C)CC(=O)N/N=C(\C(=O)NC1=C(Cl)C(=O)c2ccccc2C1=O)C(C#N)c1nc(-c2ccc([N+](=O)[O-])cc2)cs1 (stereo not drawn) | 97% (active) |
| NC(=O)CC1CCC(c2ccccc2)CC1 (stereo not drawn) | -53% |
| O=C(CC(C[N+](=O)[O-])c1ccc2c(c1)OCO2)c1ccccc1 (stereo not drawn) | 45% |
| CC(=O)OCCCCCCCCCCCCCCO | 99% (active) |
| CCOC(=O)c1sc(N/N=C2\NC(=O)/C(=C/c3ccc([N+](=O)[O-])cc3)S2)nc1C | 92% (active) |
| O=C1OC(c2ccc3c(c2)OCO3)Sc2ccccc21 (stereo not drawn) | 52% |
